From PubChem
This is a sample that favours compounds with a hit; in the whole collection about 8.3% have one here.
MCF10A rereplic: inducers of DNA re-replication in MCF 10A breast cells. MCF 10A DNA re-replication, Hoechst nuclear intensity, 48 h. Potency, µM (highest dose often 46.1 µM), for inactives: top-dose activity, positive = re-replication, hits mostly activators. 350,000 compounds, 2.9% hits; also: potency is read from the fitted curve at half-maximal effect; % of control where 0% means no effect; nearly all actives have a fitted effect of over 50% in size
Giardia kill: kills Giardia lamblia. Giardia lamblia trophozoite viability. activity change, % at 7.66 µM, hits read low. 340,000 compounds, 0.15% hits; in the data active = activity change below about -80%; inconclusive = between about -30% and that limit;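 also: parasites exposed to compound for two days anaerobically before the ATP read; % is scaled to controls: 0 for no effect and ±100 for the full control effect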
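Killing of trophozoites was scored by loss of ATP luminescence after a 48 hrs anaerobic exposure to compounds at 37 deg C, using 100 cells per well.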
BCR signal inh: inhibitors of chronic active B-cell receptor signaling; ABC-DLBCL IkBa-CBG/CBR reporter, luminescence ratio, 4 h; Potency, µM (doses to about 46.1 µM), without a hit: at the highest dose activity change, negative = inhibition, hits mostly inhibitors; 340,000 compounds, 0.05% hits; AID 493014; active = well fitted inhibition curve with a large enough effect in the signal ratio, with a control signal flat, not every such curve was filed as active; inconclusive = small, poorly fitted or top-dose-only effect, or effect the other way, or a change in a side signal; the % refers to the signal ratio;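 also: potency is read from the fitted curve at half-maximal effect; plate controls were basal doxycycline-induced cells for no effect and cells given 10 µM MG132 for full effect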
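Cell line TMD8 (human ABC DLBCL), stably expressing tet-inducible CBG68-IkBa fusion and CBR; IMDM/0.5% FBS; cpd up to 46 uM; dox induction, 4 h, 37C/5% CO2; dual luminescence; green/red ratio; MG132 control.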
SW480 rerep: inducers of DNA re-replication in SW480 colon cancer cells; SW480 DNA re-replication, Hoechst DNA content imaging, 48 h; Potency, µM (titrated, usually from 46.1 µM), for the others: at the highest dose re-replication activation, most hits filed as activators; 340,000 compounds, 1.8% hits; AID 624297; also: potency is read from the fitted curve at half-maximal effect; % of control where 0% means no effect; nearly all actives have a fitted effect of over 55% in size
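Image-based read-out: total Hoechst fluorescence of nuclei (405 nm excitation, 500-530 nm emission), with hits raising the fraction of high-intensity nuclei. SW480 colon cells incubated 48 hr with compounds at 37 C.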
Gal4-VP16 FLuc: Gal4-VP16 reporter inhibition counter-screen; Potency, µM (doses to about 53.6 µM), inactives show at the highest dose activity, negative = inhibition, usual class: inhibitors; 310,000 compounds, 3.5% hits; Drosophila S2 Gal4-VP16 UAS-luciferase, luminescence, 20 h;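 also: Gal4-VP16 expression switched on by copper sulfate through the metallothionein promoter; potency is read from the fitted curve at half-maximal effect; % is scaled to controls: 0 for no effect and ±100 for the full control effect; nearly all actives have a fitted effect of over 50% in size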
RORg inh: ROR gamma (mouse) transcription inhibition; Drosophila S2 Gal4-RORgamma UAS-luciferase reporter, 20 h; 310,000 compounds, 5.4% hits; Potency, µM (doses to about 53.6 µM), without a hit: top-dose activity change, negative = inhibition, actives largely listed as inhibitors; also: potency is read from the fitted curve at half-maximal effect; % is scaled to controls: 0 for no effect and ±100 for the full control effect; nearly all actives have a fitted effect of over 60% in size
Target sequence (P51450 whole entry, looked up, the tested form may be a part): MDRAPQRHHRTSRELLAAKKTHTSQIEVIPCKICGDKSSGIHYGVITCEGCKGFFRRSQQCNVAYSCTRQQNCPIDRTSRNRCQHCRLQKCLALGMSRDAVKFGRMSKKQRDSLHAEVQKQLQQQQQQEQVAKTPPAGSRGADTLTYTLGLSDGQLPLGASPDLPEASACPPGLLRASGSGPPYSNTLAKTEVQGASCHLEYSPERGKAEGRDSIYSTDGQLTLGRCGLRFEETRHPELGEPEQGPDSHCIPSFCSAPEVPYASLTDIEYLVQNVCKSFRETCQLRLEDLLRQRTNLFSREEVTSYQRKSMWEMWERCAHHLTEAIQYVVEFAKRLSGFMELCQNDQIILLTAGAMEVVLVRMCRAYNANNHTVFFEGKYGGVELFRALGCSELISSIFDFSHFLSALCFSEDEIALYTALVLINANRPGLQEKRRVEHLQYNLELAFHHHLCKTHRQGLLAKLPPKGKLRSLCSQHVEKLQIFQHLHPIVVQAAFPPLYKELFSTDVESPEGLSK
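ROR gamma transcriptional activity was tracked as Gal4-UAS luciferase output in stably transfected Drosophila Schneider cells, with compound added 1 hr before 700 uM copper sulfate induction and a 20 hr ambient-temperature incubation.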
The depositor's hits bear a star; ? = inconclusive; · = no result given. Unless noted, calls follow the shape of the dose curve; as a rule, active = well fitted curve in the direction sought with a large enough effect; inconclusive = small, poorly fitted or top-dose-only effect, or another doubt; inactive = no such curve, though single readings can be large; an effect the other way counts as inactive or inconclusive.

SMILES	MCF10A rereplic	Giardia kill	BCR signal inh	SW480 rerep	Gal4-VP16 FLuc	RORg inh
O=C(Nc1cccnc1)c1cccs1	?	17	?	1%	-4%	24%
COc1ccccc1/C=C(/CC(=O)NCc1ccc2c(c1)OCO2)c1nc2ccccc2s1	?	4	-1%	3%	11%	?
O=C1Nc2cccnc2N(C(=O)CCl)c2ccccc21	15µM*	-20	-5%	15µM*	-22%	?
COc1ccc2[nH]c(C(=O)N/N=C/c3ccc(OC)c(O)c3)cc2c1	2.1µM*	-15	?	12µM*	0%	35%
CN(C)c1ccc(C(=S)N2CCCCC2)cc1Br	-4%	11	0%	5%	-8%	10µM*
COc1ccc(-c2cc(N)n(S(=O)(=O)c3c(F)c(F)c(F)c(F)c3F)n2)cc1OC	?	11	?	?	7.1µM*	?
CCN1CCN(c2cc(=O)n(Cc3ccc(F)cc3)c(=O)[nH]2)CC1	3%	6	1%	-9%	-9%	6%
COc1ccc(F)c(CN2CCC(N3CCC(C(=O)N4CCOCC4)CC3)CC2)c1	1%	4	-1%	-3%	-6%	4%
Cc1ccc(C(=O)NC(=S)Nc2ccc3c(c2)OCCO3)c(C)c1	?	11	?	0%	?	4.5µM*
CCN(C(=O)CSc1nncn1-c1ccccc1)C1CCS(=O)(=O)C1 (stereo not drawn)	0%	6	?	-1%	·	·
COc1cccc(CNc2nc3ccccc3n2CCN2CCCCC2)c1OC	?	25	2%	9%	-15%	19%
Cc1cc(C)cc(-n2ncc3c2CCCC3NC(=O)c2ccccc2N2CCOCC2)c1 (stereo not drawn)	?	7	-9%	21µM*	-7%	-39%
COc1ccc(C(=O)OCC(O)COC(=O)c2ccc(OC)cc2)cc1	1%	-4	·	-8%	·	·
CCn1c(SCc2ccc(OC)cc2)nnc1-c1ccncc1	21µM*	-8	?	-3%	15%	11%
CC(=O)Nc1sc(N/N=C/c2ccccc2)nc1-c1ccc(C)cc1	0%	-13	-1%	-4%	3%	-17%
COC(=O)CC1COc2ccccc2N1S(=O)(=O)c1ccc(Br)cc1 (stereo not drawn)	28%	-25	-1%	10µM*	-1%	14%
C=C(CN(C)C)C(=O)c1cc(C)ccc1C	2.6µM*	-10	·	5.8µM*	·	·
COc1ccc(NC(=O)CC2C(=O)N(c3ccc(Cl)cc3)C(=S)N2NC(=O)c2cccc(F)c2)cc1 (stereo not drawn)	?	7	-2%	2%	18µM*	10µM*
COc1cc(CNc2ccc(O)cc2)cc(Br)c1OCc1ccccc1	23µM*	-13	?	?	?	?
NC(=O)N/N=C/c1ccc2cccc(OCc3ccccc3)c2n1	19%	-13	?	?	2%	12%
O=C(Cc1ccc(Br)cc1)NCCCn1ccnc1	?	3	-4%	-2%	-15%	-30%
O=C(NC(=S)Nc1ccccc1N1CCN(C(=O)c2ccccc2)CC1)c1ccccc1F	?	-18	4%	8%	?	13µM*
CSc1cccc(NC(=S)Nc2ccc(F)cc2)c1	4%	0	?	3%	?	?
CC1(C)CC(=O)C([C@H]2C3=C(CC(C)(C)CC3=O)Oc3ccccc32)C(=O)C1	·	·	·	·	0%	18%
O=C(N/N=C/c1cc(Br)ccc1O)c1ccncc1	?	-8	-4%	?	?	6.3µM*
SMILES	MCF10A rereplic	Giardia kill	BCR signal inh	SW480 rerep	Gal4-VP16 FLuc	RORg inh
CCOC(=O)c1ccccc1NC(=S)N1CCCCC1	3%	1	?	0%	-1%	?
C=CCCC	·	·	·	·	-2%	6%
Cc1ccc(CSc2nc3ccccc3cc2C=O)cc1	21µM*	13	?	2.6µM*	-28%	-21%
CC1Cc2ccccc2N1C(=S)NC(=O)c1ccc(Cl)cc1Cl (stereo not drawn)	13%	-11	?	5%	0.71µM*	0.35µM*
CCCn1c(NC(=O)C2CCN(S(=O)(=O)c3cccs3)CC2)nc2ccccc21	?	6	?	13%	4.5µM*	1.4µM*
Cn1c(CC(=O)Nc2ccc(Cl)cc2)nnc1SCC(=O)N1CCOCC1	0%	4	2%	9%	12%	1%
O=C(c1ccco1)N1CCN(C(=O)c2cc(-c3ccccc3)nc3ccccc23)CC1	8%	-2	-20%	3%	11%	29%
Cc1[nH]c2ccccc2c1CCNC(=O)CCC(=O)c1ccccc1	1%	-7	-3%	1%	0%	9%
CN(C(=S)Nc1ccccc1)c1ccccc1	?	-12	2%	-701%	6%	-26%
CCCn1c(=NC(=O)c2ccncc2)c(C#N)cc2c(=O)n3cccc(C)c3nc21	-3%	4	·	27%	·	·
O=C(NC1CC(=O)N(c2ccc(F)cc2)C1)C(=O)c1c[nH]c2ccccc12 (stereo not drawn)	2%	-4	?	-4%	·	·
CCN(CC)c1ccc(/C=C/C(=O)C2C(=O)C=C(C)OC2=O)cc1 (stereo not drawn)	18µM*	7	-4%	?	?	13µM*
C/C=C\c1ccc(OC)cc1	-11%	·	·	-2%	-8%	8%
Cc1c(Cl)cc(C(C)C)c(O)c1CN1CCOCC1	13%	8	·	8%	·	·
Cc1[nH]c(=S)c(C#N)c(C)c1Cc1ccc(Cl)cc1Cl	0%	3	11%	-25%	20µM*	3.2µM*
O=C(NN1C(=O)/C(=C/C=C/c2ccco2)SC1=S)c1ccncc1	1%	8	2%	0%	-2%	5%
COc1ccccc1NC(=O)c1nnn(CC(=O)Nc2ccccc2)c1N	-4%	1	?	-26%	-1%	?
COc1ccc(NC(=O)CC(c2ccc(F)cc2)c2ccc(OC(C)C)cc2)cc1 (stereo not drawn)	18µM*	-2	?	3%	-9%	40%
